Compounds with a hit are over-represented: about 1.6% of the library has one in this group of screens.
Efflux pump inh = inhibitors of Candida efflux pumps in yeast, primary screen, S. cerevisiae, Nile Red, multiplex; inhibition, % at 10 µM; S. cerevisiae Candida pump triplex; actives 0.44% (n = 330,000);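 active means plate passing quality check with inhibition over a set limit, or well fluorescence over plate mean plus 4 SD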;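 further: Nile Red retained in pooled yeast measured as flow cytometry median fluorescence; 0% = buffer negative control and 100% = Enniatin B positive control; higher means more Nile Red kept so more efflux inhibition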
NPR2 activator = human GC-B receptor activators, primary screen, HEK293 GC-B cells, cGMP TR-FRET, EC30 CNP | activation, % at 10 µM | Atrial natriuretic peptide receptor 2 (Homo sapiens), P20594 | 0% at EC30 CNP, 100% saturating CNP | actives 0.11% (n = 370,000);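 active means activation at 10 µM reaching about 35% in either raw or pattern-adjusted values, limit read from the data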
GC-A act = GC-A stimulated cGMP production enhancers – HEK293 GC-A cells, cGMP TR-FRET, EC30 ANP, primary screen; Atrial natriuretic peptide receptor 1 (Homo sapiens), P16066; 0% at EC30 ANP, 100% saturating ANP; activation, % at 10 µM; actives 0.14% (n = 370,000); AID 1671463, 2021; in the data active means activation above about 40%
Target sequence (P16066 whole entry, looked up): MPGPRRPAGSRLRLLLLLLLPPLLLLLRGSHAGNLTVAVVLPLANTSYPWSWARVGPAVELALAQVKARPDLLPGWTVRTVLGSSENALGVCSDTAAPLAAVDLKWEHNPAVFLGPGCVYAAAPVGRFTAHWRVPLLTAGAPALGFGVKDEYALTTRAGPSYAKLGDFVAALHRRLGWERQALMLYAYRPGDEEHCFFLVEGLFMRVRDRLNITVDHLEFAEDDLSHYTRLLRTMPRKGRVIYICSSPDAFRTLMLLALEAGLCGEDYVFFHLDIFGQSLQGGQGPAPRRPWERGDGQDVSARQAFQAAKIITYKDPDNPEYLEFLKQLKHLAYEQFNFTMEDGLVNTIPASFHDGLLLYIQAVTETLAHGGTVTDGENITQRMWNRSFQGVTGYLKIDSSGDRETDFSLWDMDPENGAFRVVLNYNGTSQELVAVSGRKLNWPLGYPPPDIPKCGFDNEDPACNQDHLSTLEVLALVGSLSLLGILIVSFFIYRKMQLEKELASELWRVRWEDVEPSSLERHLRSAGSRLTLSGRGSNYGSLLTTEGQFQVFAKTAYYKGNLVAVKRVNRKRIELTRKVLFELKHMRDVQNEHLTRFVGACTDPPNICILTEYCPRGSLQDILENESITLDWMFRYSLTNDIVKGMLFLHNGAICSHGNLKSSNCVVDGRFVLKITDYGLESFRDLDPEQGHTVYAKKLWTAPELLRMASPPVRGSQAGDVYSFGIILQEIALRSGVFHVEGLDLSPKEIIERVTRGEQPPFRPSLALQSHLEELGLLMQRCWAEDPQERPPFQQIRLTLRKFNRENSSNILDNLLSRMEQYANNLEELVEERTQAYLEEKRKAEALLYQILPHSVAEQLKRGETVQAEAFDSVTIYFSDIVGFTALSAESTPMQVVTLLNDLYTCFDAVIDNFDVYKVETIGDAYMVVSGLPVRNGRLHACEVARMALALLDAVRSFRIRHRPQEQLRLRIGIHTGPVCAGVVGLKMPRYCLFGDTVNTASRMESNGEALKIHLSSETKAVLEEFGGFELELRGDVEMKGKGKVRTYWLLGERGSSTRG
NSD2 inh = NSD2 histone methyltransferase inhibitors, primary screen, biochemical, AlphaScreen, single concentration, set 2 | Histone-lysine N-methyltransferase NSD2 (Homo sapiens), O96028 | NSD2 peptide methylation, 120 min | inhibition, % at 12.5 µM | actives 0.54% (n = 310,000); in the data active means inhibition above about 50%
Rce1 inh = yeast Rce1p protease inhibitors, primary screen, biochemical, fluorescence, cell-free homogeneous | CAAX prenyl protease 2 (Saccharomyces cerevisiae (strain ATCC 204508 / S288c)), Q03530 | AID 2563, 2010 | yeast membranes, quenched prenylated peptide cleavage fluorescence | actives 0.27% (n = 290,000) | calls only;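 active means fall in fluorescence gain of 50% or more versus controls, with final raw signal at or below 3038400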;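 further: plate controls were neutral control wells for no effect and wells lacking membranes for full effect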
V-ATPase pH = regulators of yeast V-ATPase proton pumping, primary screen, pHLuorin cytosolic pH fluorescence; actives 0.37% (n = 350,000); S. cerevisiae; AID 504577, 2011; response, % at 10 µM; in the data active means response mostly above about 7.3%, no sharp cut-off; inactive means mostly below about 5.4%; further: actives read high
Active calls of the source: *; i = inactive; x = no result shown; + = active, no number.

SMILES | Efflux pump inh | NPR2 activator | GC-A act | NSD2 inh | Rce1 inh | V-ATPase pH
O=C(CCl)Nc1ccccc1Sc1ccc(Cl)cc1 | 0 | -3 | 45* | -3 | i | 1
COc1ccc(/C=c2\sc3nc(=O)c(C)nn3c2=O)c(OC)c1 | 0 | -6 | -3 | 2 | i | 5
CCOC(=O)Cn1ccc(NC(=O)COc2ccc(F)cc2F)n1 | 0 | -3 | 41* | -4 | i | 1
COC(=O)C1CN(Cc2ccc(OC)cc2)CCS(=O)(=O)N1Cc1cn(Cc2ccccc2)nn1 (stereo not given) | x | -4 | -3 | x | x | x
CCCCNC(=O)OCCCN1CCC2(CCC(c3ccccc3)CC2)C1 (stereo not given) | x | -2 | -4 | x | x | x
COc1cccc(NC(=O)N2CCN(c3nc(-c4cccc(OC)c4)cs3)CC2)c1 | 0 | 8 | -1 | -1 | i | -2
CCc1ccc(NC(=O)c2cnc(N3CCN(c4ccccn4)CC3)c3ccccc23)cc1 | 0 | -4 | -1 | 1 | + | 1
COc1cc(C2C(C#N)=C(N)Oc3cc(O)ccc32)cc2c1OCO2 (stereo not given) | 0 | 0 | 53* | x | i | -2
Cc1ccccc1C(=O)N(C)[C@H]1C[C@H]2c3[nH]c4c(-c5ccc6c(c5)OCO6)cccc4c3CCN2C(=O)[C@H]1[C@H](C)O | x | -10 | -7 | x | x | x
CC(C)(C)n1ncc2c(=O)n(Cc3c(F)cccc3Cl)cnc21 | 0 | 40* | 28 | -5 | i | 2
CCCC(=O)OC12CCCN(C1)/C(=C/c1ccccc1)C2 (stereo not given) | x | 2 | -2 | x | x | x
CC(C)(C)N1Cc2nnn(Cc3ccccc3)c2-c2ccccc2S1(=O)=O | x | 2 | -4 | x | x | x
O=C1c2cccc3c(N4CCCCC4)ccc(c23)C(=O)N1c1ccccn1 | 0 | 0 | 6 | -5 | i | -1
COc1ccc(-n2c(Cc3cccn3C)nnc2SCC(=O)Nc2cccc(OC)c2)cc1 | 0 | -1 | -3 | x | i | 0
COc1cccc(C2CC(c3ccc(Br)cc3)=NN2C(=O)c2ccncc2)c1OC (stereo not given) | 0 | -3 | -3 | 1 | + | -1
O=C1CSC(c2cn(-c3ccccc3)nc2-c2cc3ccccc3oc2=O)N1Cc1ccco1 (stereo not given) | 0 | -13 | -9 | 1 | + | 1
CC(C)(C)OC(=O)C1[C@H](O)C=CC[C@H]1S(=O)c1ccccc1 (stereo not given in full) | x | 0 | 3 | -1 | x | x
CCCCN(C)CCNC(=O)c1cc2c(-c3cccc(OC)c3)nn(C)c2s1 | 0 | -21 | -61 | 8 | + | 0
O=S(=O)(Nc1cccc2ccccc12)N1CCCC1 | 0 | 2 | 0 | -1 | + | -2
O=c1ccc2[n+]([O-])c3ccc(O)cc3oc-2c1 | x | -3 | -15 | 102* | i | -2
CCCC1CCC2(CCCN2CCOC(=S)Nc2ccccc2)CC1 (stereo not given) | x | -6 | 1 | 1 | x | x
O=C(c1ccccc1)N1CCCc2ccccc21 | 0 | 6 | 0 | -1 | i | 7
Cc1ccc(-n2cccc2/C=C2/C(=N)N3C(=NC2=O)SN=C3S(C)(=O)=O)cc1 | 0 | -2 | -12 | x | i | 0
C=CCN1[C@H](C#N)[C@@H](c2ccc(C#Cc3cccnc3)cc2)[C@H]1CO | x | -5 | 0 | x | x | x
Cc1cccc(OC(=O)c2sc(Cl)nc2C)c1 | 0 | 6 | 56* | -4 | i | 5
SMILES | Efflux pump inh | NPR2 activator | GC-A act | NSD2 inh | Rce1 inh | V-ATPase pH
CCOC(=O)C1=C(N)Oc2cc(O)ccc2C1c1ccc(Br)cc1 (stereo not given) | 0 | 9 | 53* | 1 | i | -3
OC(c1ccccc1)(c1ccccc1)C1CCN(CCCNc2ccc(Cl)cc2Cl)CC1 | x | -13 | -26 | x | x | x
CC(=O)Nc1ccc(/C=C/COC(C)=O)cc1C | x | 1 | 0 | -1 | x | x
COc1ccc(CC(=O)Nc2sc3c(c2C(N)=O)CCCC3)cc1 | 0 | 5 | 2 | 1 | i | -5
C=CCN1C(C(=O)OC)CN(Cc2cn(Cc3ccc(Cl)cc3)nn2)CCS1(=O)=O (stereo not given) | x | 2 | 3 | x | x | x
Cn1nc(C(=O)Nc2ccccc2)c2c1-c1ccccc1S(=O)(=O)C2 | 0 | -3 | 0 | -2 | i | 14*
O=C(Nc1cccc([N+](=O)[O-])c1)c1ccc2c(c1)C(=O)N(c1ccccn1)C2=O | 0 | 10 | 42* | -2 | x | -3
O=C1Nc2ccccc2/C1=C/c1cccnc1 | 0 | -8 | -3 | 5 | i | 0
CCOc1ccc2[nH]c3c(N4CCc5ccccc5C4)ncnc3c2c1 | 0 | 23 | 13 | -1 | + | -2
Cc1cc(N2CCN(C(c3ccccc3)c3ccccc3)CC2)n2ncnc2n1 | 0 | -8 | -11 | 4 | + | 0
Nc1nc(N2CCN(C(=O)c3ccco3)CC2)nc2ccccc12 | 0 | 1 | 3 | -2 | + | 2
COc1ccc(S[C@]2(C(=O)N3CCCC3)CC(=O)N(C(=O)/C=C/c3ccccc3)[C@@H]2c2ccc(OC)cc2)cc1 | x | 13 | -2 | x | x | x
Cc1ccc(S(=O)c2ccc([N+](=O)[O-])c3nonc23)cc1 (stereo not given) | x | 1 | 10 | 66* | x | 0
Cc1cc(Cl)ccc1NC(=S)NCc1ccccc1 | 0 | 2 | -8 | -2 | i | -6
CCCCCc1ccc(NC(=O)OCCCN2CCC3(CCC(c4ccccc4)CC3)C2=O)cc1 (stereo not given) | x | -7 | -3 | x | x | x
COc1ccc(NC(=O)c2[nH]c(C)c(C(C)=O)c2C)cc1Cl | 0 | -9 | -3 | -1 | i | 9
Cc1nn2c(NCCN(C)C)c3c(nc2c1-c1ccccc1)CCCC3 | 0 | -10 | 4 | 1 | + | -2
CN1CC(=O)N2[C@H](c3ccc4c(c3)OCO4)c3[nH]c4ccccc4c3C[C@@H]2C1=O | 0 | 57* | 49* | x | i | -4
